Dicer inh: inhibitors of Dicer pre-microRNA processing, primary screen, biochemical, cat-ELCCA, chemiluminescence; Endoribonuclease Dicer (Homo sapiens), Q9UPY3; cat-ELCCA pre-miR-21 Dicer processing; stronger effect = higher value; z-score at 25 µM; hit rate 6% among 47,000; AID 1347074, 2019; in the data active means z-score above about 3, passing the limit was not always enough;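 further: plate controls were vehicle for no effect and no enzyme for full effect; higher signal means more uncleaved substrate so more Dicer inhibition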
Target sequence (Q9UPY3 whole entry, looked up): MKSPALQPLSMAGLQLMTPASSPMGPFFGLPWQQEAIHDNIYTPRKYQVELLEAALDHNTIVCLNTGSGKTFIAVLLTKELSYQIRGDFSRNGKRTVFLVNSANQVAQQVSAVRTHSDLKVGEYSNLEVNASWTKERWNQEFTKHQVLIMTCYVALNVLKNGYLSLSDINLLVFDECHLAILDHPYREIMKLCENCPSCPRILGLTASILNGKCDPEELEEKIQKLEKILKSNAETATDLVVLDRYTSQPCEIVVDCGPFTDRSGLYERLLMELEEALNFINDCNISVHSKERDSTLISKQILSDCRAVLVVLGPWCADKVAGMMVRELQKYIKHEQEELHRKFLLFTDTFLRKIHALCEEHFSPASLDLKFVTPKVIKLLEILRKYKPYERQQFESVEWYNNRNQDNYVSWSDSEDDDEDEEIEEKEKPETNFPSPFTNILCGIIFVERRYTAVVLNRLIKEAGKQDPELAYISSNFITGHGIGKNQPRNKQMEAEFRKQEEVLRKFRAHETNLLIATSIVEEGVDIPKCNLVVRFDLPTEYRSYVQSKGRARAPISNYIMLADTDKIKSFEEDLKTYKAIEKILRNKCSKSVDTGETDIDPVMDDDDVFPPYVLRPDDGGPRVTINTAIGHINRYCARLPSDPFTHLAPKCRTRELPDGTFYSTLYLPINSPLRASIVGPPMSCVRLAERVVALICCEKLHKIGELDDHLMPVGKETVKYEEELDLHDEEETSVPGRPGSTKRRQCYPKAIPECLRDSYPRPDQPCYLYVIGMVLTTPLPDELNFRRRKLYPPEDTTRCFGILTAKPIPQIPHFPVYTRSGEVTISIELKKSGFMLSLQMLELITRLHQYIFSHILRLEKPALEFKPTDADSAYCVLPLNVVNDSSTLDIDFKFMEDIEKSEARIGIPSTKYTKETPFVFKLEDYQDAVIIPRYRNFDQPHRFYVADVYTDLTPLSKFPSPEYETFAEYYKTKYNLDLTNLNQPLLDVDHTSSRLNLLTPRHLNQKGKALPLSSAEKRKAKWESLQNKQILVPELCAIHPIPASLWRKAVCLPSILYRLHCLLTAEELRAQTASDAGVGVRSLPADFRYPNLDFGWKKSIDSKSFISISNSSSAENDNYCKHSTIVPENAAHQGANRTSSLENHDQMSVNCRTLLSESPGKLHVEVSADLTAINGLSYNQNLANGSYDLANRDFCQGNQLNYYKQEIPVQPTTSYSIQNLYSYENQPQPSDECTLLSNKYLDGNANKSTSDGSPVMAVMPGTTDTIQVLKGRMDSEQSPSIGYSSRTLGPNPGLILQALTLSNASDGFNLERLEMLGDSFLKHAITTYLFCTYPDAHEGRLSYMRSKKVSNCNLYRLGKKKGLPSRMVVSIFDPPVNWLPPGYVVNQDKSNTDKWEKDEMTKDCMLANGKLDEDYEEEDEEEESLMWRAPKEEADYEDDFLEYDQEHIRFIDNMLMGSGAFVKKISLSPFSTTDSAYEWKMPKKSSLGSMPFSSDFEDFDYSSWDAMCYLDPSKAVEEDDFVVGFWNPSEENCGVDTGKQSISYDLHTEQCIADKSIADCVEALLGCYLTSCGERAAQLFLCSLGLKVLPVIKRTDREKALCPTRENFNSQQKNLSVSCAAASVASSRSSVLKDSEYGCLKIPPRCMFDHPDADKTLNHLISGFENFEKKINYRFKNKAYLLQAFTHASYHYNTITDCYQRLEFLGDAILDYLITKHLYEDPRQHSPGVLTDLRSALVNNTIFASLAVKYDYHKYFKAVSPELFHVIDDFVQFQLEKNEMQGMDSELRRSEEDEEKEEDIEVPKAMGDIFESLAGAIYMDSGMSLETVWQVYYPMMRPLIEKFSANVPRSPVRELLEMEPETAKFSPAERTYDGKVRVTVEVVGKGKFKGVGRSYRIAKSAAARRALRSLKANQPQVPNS
Numbers without * were called inactive. This is one part of a sample in which hits are shown more often than they occur.

SMILES | Dicer inh
COc1ccc(C(=O)CSC2=NCCCCCC2)cc1 | -2.39
COc1cc(C2NC(=O)c3cc([N+](=O)[O-])ccc3N2)cc(OC)c1OC (stereo not given) | -0.44
O=C(NC(=S)N1CCCCC1)c1ccccc1 | 1.36
CCOC(=O)c1cc2n(n1)C(C(F)(F)F)CC(c1ccccc1)N2 (stereo not given) | 2.8
Cc1[nH]nc(SCC(=O)O)c1[N+](=O)[O-] | -0.42
CCc1ccc(C2C(C(=O)OCC(C)C)=C(C)NC3=C2C(=O)CC(c2cccs2)C3)s1 (stereo not given) | 2.18
CCOC(=O)c1sc2ccc(NS(=O)(=O)c3ccc(C)cc3)cc2c1C | 0.69
O=c1sc2ccccc2c(NCCCN2CCOCC2)c1[N+](=O)[O-] | -0.32
CC(C)NC(=O)c1cnn2c1NC(c1ccc(Br)cc1)CC2C(F)(F)F (stereo not given) | 5.83*
O=C(c1ccc(F)cc1)c1coc2ccc(O)cc12 | -2.72
CCOC(=O)c1c(C)csc1NC(=O)Nc1c(-c2c(Cl)cccc2Cl)noc1C | -0.84
O=C(CSc1nc2ccccc2nc1N1CCCC1)NCC1CCCO1 (stereo not given) | 1.65
CCSCCOC(=O)C1=C(C)NC2=C(C(=O)CCC2)C1c1ccccc1OC(C)C (stereo not given) | 1.12
CNC(=S)N(C)NC(=S)Nc1ccc(OC)c(OC)c1 | 1.43
Cc1noc(NC(=O)c2ccc(C(F)(F)F)cc2)c1[N+](=O)[O-] | 4.62*
CN1CC=C(/C=C/c2ccccc2)CC1 | 3.8*
CC(C)(C)c1ccc(-c2nnc3sc(-c4ccco4)nn23)cc1 | 1.32
CC(C)(C)C(=O)COC(=O)Cn1nnc(N2CCCC2)n1 | 1.13
Cc1cc(O)cc(C)c1NS(=O)(=O)c1ccccc1 | 3.54*
CCCN(CCC)C(=O)c1cc([NH2+][O-])cc2c1-c1ccc([N+](=O)[O-])cc1C2=O | 0.15
CCCC12CN3CC(CCC)(CN(C1)C3c1cc(Br)ccc1O)C2=O (stereo not given) | 2.82
O=C(O)CCCCCN1C(=O)c2cccc3cccc(c23)C1=O | -0.24
CCOc1ccc(C2c3c(oc4ccccc4c3=O)C(=O)N2Cc2ccc3c(c2)OCO3)cc1OC (stereo not given) | 1.41
O=C(Nc1n[nH]c(-c2ccccc2)c1Br)c1ccc(Cl)cc1 | -0.87
COC(=O)c1cc(OC)c(OC)cc1NC(=O)N1c2ccccc2Sc2ccccc21 | 1.22
SMILES | Dicer inh
CCCCN1Cc2c(n(CC(=O)Nc3ccc(F)cc3)c3cc(-c4ccccc4)nn3c2=O)C1=O | 0.04
O=C(NNC(=NS(=O)(=O)c1ccccc1)NNC(=O)c1cccc(Cl)c1)c1cccc(Cl)c1 | 3.11*
COC(=O)C1=C(C)NC2=C(C(=O)CC(c3ccccc3)C2)C1c1ccccc1Br (stereo not given) | 7.61*
CCN(C(=O)c1ccccc1)c1cccc2ccccc12 | -1.19
O=C1C=C(NCc2ccncc2)CC(c2ccccc2)C1 (stereo not given) | 1.75
O=C1C2C3c4ccccc4C(C(=O)O)(c4ccccc43)C2C(=O)N1Cc1ccccc1 (stereo not given) | 1.55
O=C(O)CCCNc1ncnc2ccccc12 | -0.76
CCOC(=O)c1ccc(C#Cc2ccc3c(c2)CC(C)(C)CS3)nc1 | 0.95
CSc1nn(-c2ccccc2)cc1/C(N)=N/OC(=O)Nc1ccc(Cl)cc1 | -4.88
O=C(Cn1nnc(-c2ccc3c(c2)OCO3)n1)Nc1ccc(F)c(F)c1 | 2.5
COc1ccc(Cc2c(O)nc(N)[nH]c2=O)cc1 | -0.85
Cc1nc(NCc2ccc3c(c2)OCO3)nc2c1C(=O)c1ccccc1-2 | -1.05
CCOC(=O)c1c(C)oc2ccc(OC(=O)c3cc4ccccc4o3)cc12 | -0.27
O=C(O)c1cccc(-c2cccc(C(=O)O)c2)c1 | 6.23*
O=c1c(Nc2ccccc2)c(Nc2ccccc2)c1=O | 7.33*
O=C1CC(C(=O)Nc2ccc(Br)cc2)SC(=Nc2ccccc2)N1 (stereo not given) | -1.78
CC(C)(C)OC(=O)NCCNC(=O)Nc1ccccc1C(F)(F)F | -0.78
CC(C)(C)c1ccc(-c2[nH]nc(NC(=O)c3ccccc3F)c2Br)cc1 | 2.76
CCOC(=O)CCc1c(CC(=O)OCC)c[nH]c1/C=N/O | 16.1*
Cc1nc2c(Br)cc(Br)cc2c(=O)o1 | -0.68
CCN(Cc1c(C)[nH]c2ccc(C)cc2c1=O)C1CCCCC1 | -0.38
COc1ccc(-c2nc(Nc3nc4ccccc4o3)ncc2C#N)cc1 | 1.89
CCOC(=O)c1c(NC(=O)c2ccco2)sc2c1CCC2 | -0.58
COc1cccc(-c2cc(C(F)(F)F)n3nc(N)nc3n2)c1 | 0.15
O=C(Nc1ccc(Cl)cc1)c1cncc(C#Cc2ccccc2)c1 | 2.02
O=C(Nc1ccc(N2CCOCC2)cc1)c1cncc(Br)c1 | -1.86
CCc1ccc2[nH]c(C)c(CN3CCN(CC)CC3)c(=O)c2c1 | -0.6
Cc1cc(C)nc(Nc2ncc(O)n2-c2ccc(C)c(C)c2)n1 | 3.6*

Compound activity (PubChem BioAssay)
